Source: PubChem BioAssay (NCATS)
Several values for one entry are separate records, joined by “and”; a condition that tells them apart may be missing. Equal values may be shown once. Inconclusive results are not listed. Where a call stands in place of a potency, no number is given. A structure can be active in one record and inactive in another. Activity calls are given as the source filed them. Unless noted, calls follow the shape of the full dose curve.

Columns and labels:
[1] = qHTS Assay for Identification of Small Molecule Agonists for Thrombopoietin (TPO) Signaling Pathway (AID 917; active = well fitted curve in the direction sought with a large enough effect; an effect the other way counts as inactive or inconclusive)
In short: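 First, Ba/F3 cells with human TPO receptor were held overnight without IL-3. Next, compounds and TPO (26 pM final) were added. After 24 hrs at 37 C, luciferase detection reagent was added and luminescence measured following 10 min at room temperature.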

[2] = target: Muscarinic acetylcholine receptor M1 (Rattus norvegicus) (UniProt P08482); test: qHTS Assay for Antagonists of Acetylcholine Muscarinic M1 Receptor: Measurement of IP-One Response (AID 944; active = well fitted curve in the direction sought with a large enough effect; an effect the other way counts as inactive or inconclusive; also: nearly all actives have a fitted effect of over 75% in size; also: potency is read from the fitted curve at half-maximal effect)
In short: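 IP1 accumulation measured via TR-FRET between d2-IP1 and Eu-cryptate anti-IP1 antibody after carbachol (200 nM, EC80) stimulation for 30 min; rat M1-transfected CHO cells received compound 10 min before agonist.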

[3] = target: Alpha-galactosidase (Coffea arabica) (UniProt Q42656); test: Counterscreen for Glucocerebrosidase Inhibitors: qHTS Assay for Coffee Bean alpha-Galactosidase at pH 4.5 (AID 957; active = well fitted curve in the direction sought with a large enough effect; an effect the other way counts as inactive or inconclusive; also: series mostly up to about 77 µM)
In short: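 Fluorogenic qHTS at pH 4.5 (citrate buffer with Tween-20): 2 nM enzyme, 80 uM 4-MU-alpha-galactoside substrate, compound titrated 0.7 nM to 77 uM, 20 min room temperature. Glycine/NaOH stop; 4-MU read Ex 365/Em 440; Hill-equation AC50 against no-enzyme and enzyme controls.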

[4] = target: Alpha-galactosidase (Coffea arabica) (UniProt Q42656); test: Counterscreen for Glucocerebrosidase Inhibitors: qHTS Assay for Coffee Bean alpha-Galactosidase at pH 5.9 (AID 998; active = well fitted curve in the direction sought with a large enough effect; an effect the other way counts as inactive or inconclusive)
In short: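 Fluorogenic 4-MU substrate hydrolysis, 80 uM substrate and 2 nM coffee bean alpha-galactosidase, pH 5.9 citrate buffer, 20 min at room temperature, then NaOH/glycine stop. Titration 0.7 nM–77 uM, normalized to no-enzyme and enzyme controls, AC50 via Hill equation.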

[5] = target: DNA dC->dU-editing enzyme APOBEC-3G (Homo sapiens) (UniProt Q9HC16); test: qHTS for inhibitors of Vif-A3G interactions: Validation (AID 588379; active = well fitted curve in the direction sought with a large enough effect; an effect the other way counts as inactive or inconclusive)
In short: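 Yellow fluorescence (Ex 488, Em 500-530) of Vif-coexpressing HeLa A3G-eYFP cells, scanned by Acumen cytometer, reports blocked A3G degradation. Cells plated at 700/well overnight at 37 deg C before compound addition, then a further overnight compound incubation at 37 deg C.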

[6] = target: Estrogen receptor (Homo sapiens) (UniProt P03372); test: qHTS assay for small molecule agonists of estrogen receptor alpha signaling (AID 588514); also: nearly all actives have a fitted effect of over 70% in size
In short: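 EC50 and efficacy came from Hill fits of beta-lactamase reporter signal (CCF4 dye, 2 h at room temperature) scaled between DMSO and 20 nM 17-beta-estradiol. Agonist mode: HEK293 ER-alpha-UAS-bla cells in charcoal/dextran-stripped serum medium, 18 h compound exposure at 37 C.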

[7] = qHTS assay for small molecule agonists of retinoid X receptor alpha signaling (AID 588544); conditions: HEK293T RXRa-UAS-bla, beta-lactamase reporter, 18 h; 530 nm emission; also: potency is read from the fitted curve at half-maximal effect
[8] = target: Retinoic acid receptor RXR-alpha (Homo sapiens) (UniProt P19793); test: as above
[9] = target: Peroxisome proliferator-activated receptor gamma (Homo sapiens) (UniProt P37231); test: qHTS assay for small molecule agonists of peroxisome proliferator-activated receptor gamma signaling (AID 588536; active = well fitted curve in the direction sought with a large enough effect in the signal ratio, with a control signal flat, not every such curve was filed as active; the % refers to the signal ratio)
In short: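 Beta-lactamase reporter read-out: CCF4 fluorescence (ex 405, em 460/530 nm) after 2 h at RT. HEK293 GeneBLAzer cells were treated for 16 h at 37 C. Hill fits gave EC50 and efficacy versus 2 uM rosiglitazone (100%) and DMSO (0%).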

[10] = qHTS assay to identify small molecules that stimulate interleukin-8 (IL-8) secretion (AID 651758; active = well fitted activation curve with a large enough effect in the signal ratio; the % refers to the signal ratio)
In short: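 Secreted IL-8 measured homogeneously by TR-FRET (two labelled anti-IL-8 antibodies, 1-3 h at room temperature) after a 16 h, 37 C compound treatment of THP-1 cells at 2000 cells/well.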

[11] = target: Ubiquitin carboxyl-terminal hydrolase 1 (Homo sapiens) (UniProt O94782); test: Inhibitors of USP1/UAF1: Pilot qHTS (AID 504865; active = well fitted curve in the direction sought with a large enough effect; an effect the other way counts as inactive or inconclusive;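 also: rhodamine fluorescence freed from ubiquitin-rhodamine substrate followed over time; top concentration of the series differs between compounds; nearly all actives have a fitted effect of over 35% in size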)
In short: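 USP1/UAF1 complex (1nM) preincubated with compound 15 min at room temperature, then Ub-Rho substrate (150nM final) added. Fluorescence read kinetically at 480/540 nm, 6 reads every 60 seconds. Buffer: 50mM HEPES pH 7.8, 0.5mM EDTA, 0.1 mg/ml BSA, 1mM TCEP, 0.01% Tween-20.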

[12] = qHTS assay for small molecule antagonists of peroxisome proliferator-activated receptor delta signaling (AID 588535; active = well fitted inhibition curve with a large enough effect in the signal ratio, with a control signal flat, not every such curve was filed as active; the % refers to the signal ratio;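 as to max response: cells co-treated with a PPAR-delta agonist as stimulator during compound exposure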); conditions: HEK293T PPARd-UAS-bla, beta-lactamase FRET ratio, 18 h; 460 nm channel
In short: (§1)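 Titrations were run on PPAR-delta-UAS-bla HEK293T cells in charcoal/dextran-stripped serum, incubated 18 h at 37 C. CCF4 fluorescence (460/530 nm) after 2 h RT; Hill equation yields IC50 and maximal response.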

[13] = target: Peroxisome proliferator-activated receptor delta (Homo sapiens) (UniProt Q03181); test: as above
In short: as §1

[14] = target: Androgen receptor (Homo sapiens) (UniProt P10275); test: qHTS assay for small molecule agonists of androgen receptor signaling (AID 588515; active = well fitted curve in the direction sought with a large enough effect in the signal ratio, with a control signal flat; the % refers to the signal ratio); conditions: AR-UAS-bla HEK293, beta-lactamase ratio, agonist 16 h; stronger effect = higher value
In short: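 Stimulation of an AR-responsive β-lactamase reporter in GripTite HEK293 cells was measured after 16 h compound exposure at 37 °C, via CCF4 fluorescence after 2 h RT. EC50 from Hill fits, normalized to R1881 at 30 nM.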

[15] = target: Androgen receptor (Homo sapiens) (UniProt P10275); test: qHTS assay for small molecule antagonists of androgen receptor signaling (AID 588516; active = well fitted curve in the direction sought with a large enough effect in the signal ratio, with a control signal flat, not every such curve was filed as active; the % refers to the signal ratio; also: potency is read from the fitted curve at half-maximal effect)
In short: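 AR-UAS-bla-GripTite HEK 293 cells (2000/well, 5 h at 37 C) received compound titrations, then R1881 at 10 nM final; after 16 h at 37 C, CCF4 dye 2 h RT, beta-lactamase fluorescence read; IC50 from Hill fits.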

[16] = target: Peroxisome proliferator-activated receptor gamma (Homo sapiens) (UniProt P37231); test: qHTS assay for small molecule antagonists of peroxisome proliferator-activated receptor gamma signaling (AID 588537; active = well fitted inhibition curve with a large enough effect in the signal ratio, with a control signal flat, not every such curve was filed as active; the % refers to the signal ratio;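 also: reporter cells co-stimulated with 50 nM rosiglitazone agonist during compound treatment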)
In short: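 Antagonist-mode β-lactamase reporter screen run as a titration series. HEK293 PPARγ-UAS-bla cells are stimulated with rosiglitazone (50 nM final) for 16 h, then CCF4 is read at 460/530 nm. Data are scaled between DMSO and rosiglitazone and fitted to the Hill equation.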

[17] = target: Bile acid receptor (Homo sapiens) (UniProt Q96RI1); test: qHTS assay for small molecule antagonists of farnesoid X receptor signaling (AID 588526); also: potency is read from the fitted curve at half-maximal effect
In short: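 Beta-lactamase reporter antagonist mode: HEK293T FXR-UAS-bla cells, titrated compound, CDCA stimulation, 16 h 37 C, CCF4 dye 2 h RT. Data normalized to CDCA 50 uM and DMSO; Hill-fit IC50.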

[18] = qHTS Assay for Identification of Small Molecule Agonists for Hypoxia Response Element Signaling Pathway (AID 914; active = well fitted activation curve with a large enough effect in the signal ratio, with a control signal flat, not every such curve was filed as active; the % refers to the signal ratio); conditions: ME-180 (cervical carcinoma) HRE-bla reporter, beta-lactamase ratio, CoCl2, 17 h; activation: stronger effect = higher value
In short: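 Positive modulation of EC50 CoCl2-induced hypoxia response element signaling is measured in ME-180 cells with a beta-lactamase reporter. Compounds are titrated, incubation runs 17 hours, and %Activity derives from the blue/green ratio.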

[19] = qHTS Assay for Identification of Small Molecule Antagonists for Thrombopoietin (TPO) Signaling Pathway (AID 918; active = well fitted curve in the direction sought with a large enough effect; an effect the other way counts as inactive or inconclusive; also: potency is read from the fitted curve at half-maximal effect; nearly all actives have a fitted effect of over 60% in size); conditions: TPO-dependent cell signaling reporter, antagonist mode
In short: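 Inhibition read as reduced luciferase luminescence after 24 h at 37 C in IL-3-deprived Ba/F3 cells carrying human TPO receptor and GPIIb-promoter reporter, stimulated with 26 pM TPO (final, its EC50) alongside compound.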

[20] = target: Muscarinic acetylcholine receptor M1 (Rattus norvegicus) (UniProt P08482); test: qHTS Assay for Antagonists of Acetylcholine Muscarinic M1 Receptor: Kinetic Measurement of Intracellular Calcium Response (AID 943; active = well fitted curve in the direction sought with a large enough effect; an effect the other way counts as inactive or inconclusive;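 also: Fluo-4 calcium signal as peak divided by basal fluorescence over 4 min; series mostly up to about 35 µM; nearly all actives have a fitted effect of over 75% in size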)
In short: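 Antagonism measured as reduction of carbachol-evoked (EC80, 100 nM final) calcium flux in rat M1-CHO cells after 10 min compound exposure. Fluo-4 signal read kinetically; ratio of maximal to basal fluorescence.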

Sequence of Peroxisome proliferator-activated receptor gamma (Homo sapiens) (P37231 whole entry, looked up): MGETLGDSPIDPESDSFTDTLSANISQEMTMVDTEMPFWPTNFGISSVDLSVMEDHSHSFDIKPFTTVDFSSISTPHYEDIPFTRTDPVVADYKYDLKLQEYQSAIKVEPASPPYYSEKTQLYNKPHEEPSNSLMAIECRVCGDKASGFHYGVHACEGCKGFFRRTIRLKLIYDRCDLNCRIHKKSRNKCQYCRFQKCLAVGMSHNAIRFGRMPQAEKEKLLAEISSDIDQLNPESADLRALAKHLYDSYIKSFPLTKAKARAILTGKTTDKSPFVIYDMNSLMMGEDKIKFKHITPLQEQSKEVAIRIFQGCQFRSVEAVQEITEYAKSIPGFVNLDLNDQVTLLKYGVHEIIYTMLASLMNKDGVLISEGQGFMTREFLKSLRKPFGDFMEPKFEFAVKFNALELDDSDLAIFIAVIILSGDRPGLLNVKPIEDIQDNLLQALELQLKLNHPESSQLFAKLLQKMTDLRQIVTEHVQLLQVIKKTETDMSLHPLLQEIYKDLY
Sequence of Androgen receptor (Homo sapiens) (P10275 whole entry, looked up): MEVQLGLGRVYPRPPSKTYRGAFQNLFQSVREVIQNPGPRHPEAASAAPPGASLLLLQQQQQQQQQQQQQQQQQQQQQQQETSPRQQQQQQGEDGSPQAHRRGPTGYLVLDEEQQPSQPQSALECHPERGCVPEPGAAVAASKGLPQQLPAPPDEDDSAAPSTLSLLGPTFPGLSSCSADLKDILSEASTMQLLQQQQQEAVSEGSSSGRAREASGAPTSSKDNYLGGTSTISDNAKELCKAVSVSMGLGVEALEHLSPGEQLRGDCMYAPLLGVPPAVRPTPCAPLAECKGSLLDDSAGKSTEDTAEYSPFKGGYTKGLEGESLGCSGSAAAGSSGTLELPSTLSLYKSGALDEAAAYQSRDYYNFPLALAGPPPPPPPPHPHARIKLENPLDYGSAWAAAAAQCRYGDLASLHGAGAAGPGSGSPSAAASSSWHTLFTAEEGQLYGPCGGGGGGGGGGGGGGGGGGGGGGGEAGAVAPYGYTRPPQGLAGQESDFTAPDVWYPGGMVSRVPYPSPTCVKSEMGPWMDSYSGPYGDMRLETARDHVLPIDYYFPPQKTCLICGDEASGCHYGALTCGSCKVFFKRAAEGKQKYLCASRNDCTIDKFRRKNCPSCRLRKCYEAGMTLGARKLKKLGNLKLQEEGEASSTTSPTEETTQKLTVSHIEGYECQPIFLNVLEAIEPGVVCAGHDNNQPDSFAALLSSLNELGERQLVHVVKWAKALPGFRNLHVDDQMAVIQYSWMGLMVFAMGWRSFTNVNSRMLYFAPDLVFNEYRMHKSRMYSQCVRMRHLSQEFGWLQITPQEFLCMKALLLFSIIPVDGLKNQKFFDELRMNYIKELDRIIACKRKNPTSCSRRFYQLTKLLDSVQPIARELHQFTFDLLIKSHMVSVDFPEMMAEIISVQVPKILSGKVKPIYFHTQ
Sequence of Peroxisome proliferator-activated receptor delta (Homo sapiens) (Q03181 whole entry, looked up): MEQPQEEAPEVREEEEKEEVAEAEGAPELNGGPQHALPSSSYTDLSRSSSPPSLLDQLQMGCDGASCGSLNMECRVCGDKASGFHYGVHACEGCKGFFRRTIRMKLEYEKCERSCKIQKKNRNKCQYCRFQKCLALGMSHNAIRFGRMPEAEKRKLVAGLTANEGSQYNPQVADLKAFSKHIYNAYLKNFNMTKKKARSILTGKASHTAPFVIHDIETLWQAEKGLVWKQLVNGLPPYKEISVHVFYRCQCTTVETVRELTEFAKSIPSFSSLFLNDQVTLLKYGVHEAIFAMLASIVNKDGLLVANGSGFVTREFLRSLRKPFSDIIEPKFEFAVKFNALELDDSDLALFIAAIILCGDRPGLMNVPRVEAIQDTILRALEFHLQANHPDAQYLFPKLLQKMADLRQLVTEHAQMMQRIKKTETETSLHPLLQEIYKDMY
Sequence of Muscarinic acetylcholine receptor M1 (Rattus norvegicus) (P08482 whole entry, looked up): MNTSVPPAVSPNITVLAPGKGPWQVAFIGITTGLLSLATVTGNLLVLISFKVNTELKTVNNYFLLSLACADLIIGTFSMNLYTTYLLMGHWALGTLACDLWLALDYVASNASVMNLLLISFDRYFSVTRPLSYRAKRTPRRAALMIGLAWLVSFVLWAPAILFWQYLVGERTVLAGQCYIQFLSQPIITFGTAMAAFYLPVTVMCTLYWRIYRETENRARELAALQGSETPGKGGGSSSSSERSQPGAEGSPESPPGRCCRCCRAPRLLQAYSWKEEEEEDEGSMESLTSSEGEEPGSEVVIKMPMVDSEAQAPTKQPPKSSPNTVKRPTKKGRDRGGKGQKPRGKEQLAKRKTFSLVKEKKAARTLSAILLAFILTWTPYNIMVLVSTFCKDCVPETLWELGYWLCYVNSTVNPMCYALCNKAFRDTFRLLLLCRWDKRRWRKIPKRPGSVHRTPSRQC
Sequence of Estrogen receptor (Homo sapiens) (P03372 whole entry, looked up): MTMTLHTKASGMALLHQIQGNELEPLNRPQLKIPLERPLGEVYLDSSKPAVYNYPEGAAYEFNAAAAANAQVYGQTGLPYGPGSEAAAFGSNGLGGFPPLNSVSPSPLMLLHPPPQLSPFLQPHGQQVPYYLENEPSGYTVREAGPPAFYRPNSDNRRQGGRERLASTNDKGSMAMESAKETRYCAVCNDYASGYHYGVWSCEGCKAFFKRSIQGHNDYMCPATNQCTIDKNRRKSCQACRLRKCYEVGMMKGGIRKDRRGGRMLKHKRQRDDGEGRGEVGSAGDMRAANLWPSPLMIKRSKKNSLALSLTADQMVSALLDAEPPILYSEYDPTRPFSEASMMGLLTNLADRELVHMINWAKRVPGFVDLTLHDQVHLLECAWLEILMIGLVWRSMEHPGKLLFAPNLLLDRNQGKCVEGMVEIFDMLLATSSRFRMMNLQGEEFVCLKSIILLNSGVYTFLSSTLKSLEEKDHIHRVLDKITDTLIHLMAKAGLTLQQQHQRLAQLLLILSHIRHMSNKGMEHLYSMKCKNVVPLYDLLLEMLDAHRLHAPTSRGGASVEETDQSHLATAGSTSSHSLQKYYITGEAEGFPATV
Sequence of Bile acid receptor (Homo sapiens) (Q96RI1 whole entry, looked up): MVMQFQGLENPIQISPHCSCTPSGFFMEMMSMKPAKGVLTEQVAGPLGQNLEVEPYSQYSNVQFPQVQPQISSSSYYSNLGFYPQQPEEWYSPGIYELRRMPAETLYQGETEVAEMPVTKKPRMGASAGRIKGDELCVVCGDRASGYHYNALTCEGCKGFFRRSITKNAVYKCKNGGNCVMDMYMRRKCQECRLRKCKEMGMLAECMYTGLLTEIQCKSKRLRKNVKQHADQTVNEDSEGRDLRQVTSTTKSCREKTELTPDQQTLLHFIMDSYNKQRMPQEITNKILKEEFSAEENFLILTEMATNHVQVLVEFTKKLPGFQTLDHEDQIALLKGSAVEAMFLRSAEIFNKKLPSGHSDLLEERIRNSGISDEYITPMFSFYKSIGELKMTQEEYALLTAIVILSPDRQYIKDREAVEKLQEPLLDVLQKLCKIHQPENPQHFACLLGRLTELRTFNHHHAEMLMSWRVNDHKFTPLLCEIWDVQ
Sequence of Retinoic acid receptor RXR-alpha (Homo sapiens) (P19793 whole entry, looked up): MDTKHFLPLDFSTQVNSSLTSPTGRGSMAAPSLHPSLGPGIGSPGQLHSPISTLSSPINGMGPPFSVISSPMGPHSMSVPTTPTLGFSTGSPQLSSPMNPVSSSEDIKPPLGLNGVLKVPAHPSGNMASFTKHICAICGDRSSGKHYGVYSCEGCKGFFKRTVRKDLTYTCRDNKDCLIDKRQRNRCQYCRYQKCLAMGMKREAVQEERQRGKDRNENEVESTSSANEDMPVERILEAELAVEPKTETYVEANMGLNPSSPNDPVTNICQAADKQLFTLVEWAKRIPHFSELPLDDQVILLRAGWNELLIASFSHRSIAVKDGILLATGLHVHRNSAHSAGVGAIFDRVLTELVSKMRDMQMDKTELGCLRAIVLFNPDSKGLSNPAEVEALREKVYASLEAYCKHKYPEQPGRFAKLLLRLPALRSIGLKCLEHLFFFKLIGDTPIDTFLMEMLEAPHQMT
Sequence of DNA dC->dU-editing enzyme APOBEC-3G (Homo sapiens) (Q9HC16 whole entry, looked up): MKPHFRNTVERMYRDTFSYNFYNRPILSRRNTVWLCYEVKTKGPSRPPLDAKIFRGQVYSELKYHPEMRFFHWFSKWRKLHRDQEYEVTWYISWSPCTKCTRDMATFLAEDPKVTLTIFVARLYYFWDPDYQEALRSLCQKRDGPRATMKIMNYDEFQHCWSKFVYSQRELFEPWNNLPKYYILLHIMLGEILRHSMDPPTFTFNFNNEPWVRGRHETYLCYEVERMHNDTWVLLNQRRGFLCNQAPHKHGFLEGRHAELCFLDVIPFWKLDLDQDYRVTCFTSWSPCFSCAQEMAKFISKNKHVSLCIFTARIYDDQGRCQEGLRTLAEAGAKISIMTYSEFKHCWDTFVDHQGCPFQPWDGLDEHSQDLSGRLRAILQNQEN
Sequence of Alpha-galactosidase (Coffea arabica) (Q42656 whole entry, looked up): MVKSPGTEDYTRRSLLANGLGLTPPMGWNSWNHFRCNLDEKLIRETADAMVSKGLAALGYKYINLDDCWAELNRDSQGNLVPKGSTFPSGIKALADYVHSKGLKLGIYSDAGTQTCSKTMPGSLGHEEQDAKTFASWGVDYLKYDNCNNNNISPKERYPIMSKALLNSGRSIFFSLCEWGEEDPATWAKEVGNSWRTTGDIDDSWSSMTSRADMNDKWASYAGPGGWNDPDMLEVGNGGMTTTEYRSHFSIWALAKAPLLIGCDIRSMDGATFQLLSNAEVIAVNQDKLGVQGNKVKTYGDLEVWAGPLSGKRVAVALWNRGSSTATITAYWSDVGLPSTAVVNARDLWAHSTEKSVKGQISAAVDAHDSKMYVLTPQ

Which outcome [1] does the source give for `CCCN1CCC[C@H](c2cccc(C#N)c2)C1` here?
The outcome was “inactive”.

What about the Potency [2] of the same compound?
The Potency was 11.2 µM (active).

What about the outcome [3] of the same compound?
The outcome was “inactive”.

What about the outcome [4] of the same compound?
The outcome was “inactive”.

Which outcome [5] does the source give for `COc1cc2c(cc1O)-c1c(O)c(OC)cc3c1[C@H](C2)N(C)CC3` here?
The outcome was “inactive”.

What does the source list for `O=C(O)C1C(C(=O)O)C2(Cl)C(Cl)=C(Cl)C1(Cl)C2(Cl)Cl` (configuration not stated)?
Potency [6]: inactive; max response [7]: -3.38%; Potency [8]: inactive

For `OC(c1ccc(Cl)cc1)(c1ccc(Cl)cc1)C(Cl)(Cl)Cl`, which Potency [6] is on record?
The Potency was “inactive”.

And the Potency [9]?
Its Potency is “inactive”.

What about the max response [7] of the same compound?
The max response was -15%.

What about the Potency [8] of the same compound?
Its Potency is “inactive”.

And the Potency [10]?
The Potency was “inactive”.

For `CN(CCc1ccc(Cl)c(Cl)c1)[C@H]1CCCC[C@H]1N1CCCC1`, which Potency [11] is on record?
The Potency was “inactive”.

What about the outcome [5] of the same compound?
Its outcome is “inactive”.

What does the source list for `Clc1ccc(C(c2ccc(Cl)cc2)C(Cl)Cl)cc1`?
Potency [6]: inactive; max response [12]: -7.51%; Potency [13]: inactive; max response [7]: -1.02%; Potency [8]: inactive

What does the source list for `C#CCO`?
max response [12]: 29.5%; Potency [13]: inactive; Potency [9]: inactive; max response [7]: 3.2%; Potency [8]: inactive

Which activation [14] does the source give for `O=C1C2(Cl)C3(Cl)C4(Cl)C(Cl)(Cl)C5(Cl)C3(Cl)C1(Cl)C5(Cl)C24Cl` (configuration not stated) here?
The activation was 0.62% (inactive).

And the Potency [15]?
Its Potency is 44.7 µM (active) and inactive.

With `O=C(CCl)c1ccccc1` as the compound, how does the max response [12] read?
Its max response is 18.1%.

And the Potency [16]?
The Potency was “inactive”.

For `O=[N+]([O-])c1cc(C(F)(F)F)cc([N+](=O)[O-])c1Cl`, which Potency [6] is on record?
The Potency was “inactive”.

What about the Potency [17] of the same compound?
The Potency was “inactive”.

And the max response [12]?
Its max response is 32.3%.

What about the Potency [13] of the same compound?
The Potency was “inactive”.

What about the Potency [9] of the same compound?
The Potency was “inactive”.

And the max response [7]?
The max response was 2.71%.

What about the Potency [8] of the same compound?
The Potency was “inactive”.

What about the Potency [10] of the same compound?
The Potency was “inactive”.

What does the source list for `c1ccc2cc3c(cc2c1)-c1cccc2cccc-3c12`?
max response [7]: 21%; Potency [8]: 2.82 µM (active)

Which activation [14] does the source give for `N#CC(Cl)Cl` here?
Its activation is 16.6% (inactive).

And the Potency [15]?
The Potency was “inactive”.

And the max response [7]?
The max response was 17.1%.

What about the Potency [8] of the same compound?
The Potency was “inactive”.

Which Potency [15] does the source give for `Oc1c(Br)c(Br)c(Br)c(Br)c1Br` here?
Its Potency is “inactive”.

What about the Potency [17] of the same compound?
The Potency was 28.2 µM (active).

For `CN[C@@H](C)[C@@H](O)c1ccccc1`, which activation [18] is on record?
Its activation is 24.4% (inactive).

And the Potency [19]?
Its Potency is 3.16 µM (active).

And the Potency [20]?
The Potency was “inactive”.

And the Potency [2]?
Its Potency is “inactive”.

For `Nc1ccccc1C(=O)OCCc1ccccc1`, which Potency [16] is on record?
The Potency was “inactive”.

For `FC(F)(F)c1ccc(Cl)cc1`, which Potency [17] is on record?
The Potency was “inactive”.

What about the max response [12] of the same compound?
Its max response is -2.48% and -14.3%.

And the Potency [13]?
The Potency was “inactive”.

And the Potency [9]?
The Potency was “inactive”.

And the Potency [16]?
The Potency was “inactive”.

And the max response [7]?
Its max response is -3.02% and -12.4%.

And the Potency [8]?
The Potency was “inactive”.
